We go through 24 molecules from PubChem BioAssay AID1259240 (Keith Lab, Institute of Cancer Science, University of …, 2017).

The source made the active and inactive calls. No stated cut-off is given here; in the data, active means fold change mostly below about -2 (no sharp cut-off); inactive means mostly above about -1.8.

The nature of this test: TERT promoter activity modulators, primary screen, cell-based, luciferase reporter, human (AID 1259240). The following applies: A2780 TERT promoter luciferase reporter, 16 h; at 20 µM, fold versus average of vehicle-only wells.
For the molecule `O=C(Nc1nnc(N2CCCCC2)s1)Nc1ccccc1Cl`, the fold change was -2.93 (active).
Same read-out and setting: the value for `COc1ccc2cc3c(N)nn(C(=O)CSc4ccncc4)c3nc2c1` was -1.05 (inactive).
On the same count and under the same terms, in the case of `CCOc1cc(C2c3c(oc4ccc(F)cc4c3=O)C(=O)N2Cc2ccc(F)cc2)ccc1O` (centres undefined) it was -3.2 (active).
Turning to `NC(=O)c1c(NC(=O)c2cc(-c3ccc(O)cc3)on2)sc2c1CCCC2`, the molecule was classed as inactive.
Take `COc1ccc(C(=O)CSc2nnc(Cc3cc(=O)[nH]c(=O)[nH]3)n2-c2ccc(Cl)cc2)cc1`: the fold change is -1.34 (inactive).
Take `Cc1nnc(SCc2nc(-c3ccc(Cl)cc3)no2)n1-c1ccccc1`: the fold change was -1.9 (inactive).
For `CCOC(=O)N1CCC(Nc2c(N3CCN(c4ccc(C(C)=O)cc4)CC3)c(=O)c2=O)CC1`, the fold change is -1.1 (inactive).
Regarding `Cc1cc(NC(=O)CSc2ncnc3ccccc23)no1`, the fold change is 1.35 (inactive).
For `Cc1cc(NC(=O)CSc2nnc(Cc3cc(=O)[nH]c(=O)[nH]3)n2-c2ccc(Cl)cc2)no1`, the fold change was -1.22 (inactive).
As to `COC(=O)CSCc1nc2ccccc2[nH]c1=O`, the fold change was -1.41 (inactive).
`O=S(=O)(Nc1cccc(C(F)(F)F)c1)c1cccc2cccnc12`: the fold change is -1.42 (inactive).
For the molecule `COc1ccc(-n2c(-c3ccco3)nc3c(cnn3-c3ccc(Cl)cc3)c2=O)cc1`, the fold change is -1.39 (inactive).
Consider `CCOC(=O)Cn1c(=O)oc2cc(S(=O)(=O)NCc3cccs3)ccc21`, for which the fold change is -1.2 (inactive).
The same measure, in the same setting: the value for `CN(C)c1nc(C(=O)OCCO)nc(N(C)C)n1` was -3.45 (active); that for `CCOC(=O)N1CCN(c2c(NC3CCCCCC3)c(=O)c2=O)CC1` was -1.07 (inactive); that for `CC(C)CCNC(=O)Cn1c(=O)oc2cc(S(=O)(=O)N3CCc4ccccc43)ccc21` was 1.17 (inactive).
Same read-out and setting: the value for `COC(=O)c1c(NC(=O)Cn2nc(C)c([N+](=O)[O-])c2C)sc2c1CCCC2` was -1.68 (inactive); that for `O=C(NCc1ccccn1)c1cccn2c(=O)c3c4c(sc3nc12)CCCC4` was -1.8 (inactive); that for `CSc1ccccc1NC(=O)c1onc(C)c1Cl` was 1.5 (inactive).
Same read-out and setting: the value for `COc1ccc(-c2nc(CSc3nc4ccncc4[nH]3)c(C)o2)cc1` was -1.53 (inactive); that for `CCOP(=O)(OCC)C(Nc1ccccn1)c1ccc(F)cc1` (centres undefined) was -1.13 (inactive).
Regarding `COc1cc2nc(CN3C(=O)c4ccccc4C3=O)oc(=O)c2cc1OC`, the fold change was -2.87 (active).
On the same count and under the same terms, the value for `CCOC(=O)CNc1c(N(C)C2CCCCC2)c(=O)c1=O` was -1.1 (inactive); that for `Fc1ccccc1Nc1nc2ccccc2n2nnnc12` was 1.5 (inactive).
